Z-score data for eleven compounds are collected here from PubChem BioAssay.

Unmarked numbers belong to inactive results. The rule behind the calls is not given here.

A short description of the first assay: inhibitors of hydroxyurea-induced Chk1 phosphorylation, primary screen, imaging, HeLa, phospho-Chk1 antibody, percent positive cells (AID 1186). As to conditions: hydroxyurea-induced phospho-Chk1 immunofluorescence imaging, higher = more signal.
Turning to `O=C1c2ccccc2[C@@]2(Cc3ccccc3N(Cc3ccccc3)C2=O)[C@H](c2ccc(CO)cc2)N1Cc1ccccc1Cl`, the z-score is -0.0672.

Turning to `CC1CC/C=C\[C@H]2OC34C=CCN(C(C)(C)C)C(=O)[C@H]3N(CCCO)C(=O)[C@@H]4C2C(=O)O1` (stereo partly specified), the z-score is 0.0854.

With `O=C1C[C@@](C(=O)O)(c2ccc([N+](=O)[O-])cc2)[C@@H](c2ccc(CO)cc2)N1C1CCCCC1`, the z-score was -0.119.

On to `C=C(COC)/C(=C/C[C@H](OC(C)=O)c1ccccc1OCCO)c1cc(C(=O)OC)ccc1OC`, for which the z-score is -1.15.

With `CC(C)N1C(=O)c2ccccc2[C@](C)(C(=O)NCC(F)(F)F)[C@@H]1c1ccc(CO)cc1`, the z-score is 0.256.

The next assay is described as follows: inhibitors of hydroxyurea-induced Chk1 phosphorylation, primary screen, imaging, HeLa, phospho-Chk1 nuclear intensity (AID 1187). Note: test concentration not given here. The following applies: hydroxyurea-induced phospho-Chk1 immunofluorescence imaging, higher = more signal.
Turning to `COc1ccc([Si](C)(C)[C@H]2[C@H](CC(=O)N3Cc4ccccc4C[C@H]3CO)O[C@@]3(C(=O)N(C)c4ccccc43)[C@@H]2C)cc1`, the z-score is 0.169.

Take `O=C1O[C@H](Cc2ccccc2)[C@@H]2[C@H]3C=CCCC=C3CN2[C@H]1Cc1ccc(O)cc1`: the z-score is -0.122.

`CCOc1cc(C(O)C2C=CC3C(=O)N(c4ccccc4)C(=O)C3N2Nc2ccccc2F)ccc1O` (stereo unspecified): the z-score was -0.304.

Consider `[N-]=[N+]=NCc1ccccc1[C@@H]1OC(c2ccc(OCCCO)cc2)=N[C@]1(Cc1ccccc1N=[N+]=[N-])C(=O)O`, for which the z-score was 0.585.

As for `[N-]=[N+]=Nc1ccccc1C[C@@]1(C(=O)NCC(O)CO)N=C(c2ccc(OCCCO)cc2)O[C@@H]1c1ccccc1` (stereo partly specified), the z-score is -0.145.

With `C=CCC(OC(C)=O)[C@@H]1[C@@H](N(Cc2ccc(-c3cccc(C(F)(F)F)c3)o2)C(=O)Cc2ccc(F)cc2)c2cc(OCCCO)ccc2N1C(=O)Cc1ccc2ccccc2c1` (stereo partly specified), the z-score is 0.0472.
